Source: PubChem BioAssay
A selection: hits, their analogues and other compounds. The true share with any hit is near 4.5%.
hcDAF12 agonist: H. contortus DAF-12 activation, primary screen; HEK293 hcDAF-12 lit1-tk-luc reporter, luminescence; 0% DMSO, 100% Δ7-dafachronic acid; activation, % at 6.8 µM; 370,000 compounds, 1.4% hits;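 active means activation above the mean of all tested compounds plus 3 SD, cut at about 5.5% in these data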;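 further: 100% = response to 3 µM Δ7-dafachronic acid high control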
ssDAF-12 act: activators of S. stercoralis DAF-12 nuclear receptor. 370,000 compounds, 1% hits. HEK293 ssDAF-12/GRIP1 lit1-tk-luc reporter, luminescence; % of 3 µM dafachronic acid response. activation, % at 6.8 µM;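 active means activation above the mean over all tested compounds plus 3 SD, cut at about 0.9% in these data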;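 further: 0% = DMSO-only wells and 100% = 3 µM delta7-dafachronic acid wells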
DAX1 inh-1: DAX1 (NR0B1) inhibition, primary screen. AID 652010. inhibition, % at 6.8 µM. 370,000 compounds, 1.1% hits. HEK293T StAR-luciferase reporter, SF-1/DAX-1 repression relief;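 active means inhibition above the mean over all tested compounds plus 3 SD, cut at about 3.6% in these data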;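 further: 0% = DAX-1 cells with DMSO and 100% = cells lacking DAX-1 with DMSO; higher inhibition means more luminescence from relief of DAX-1 repression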
hgDAF-12 ag: activates the H. glycines DAF-12 receptor ligand-binding domain; HEK293 GAL4-hgDAF12 UAS-luciferase reporter, agonist luminescence; normalized to butyrate control; activation, % at 6.8 µM; 370,000 compounds, 1.8% hits; AID 687014;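 active means activation above a cutoff set at the mean of all screened compounds plus 3 SD, cut at about 10% in these data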;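 further: 0% = DMSO wells and 100% = sodium butyrate wells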
GAA850 FXN act: frataxin GAA850 promoter activation | HEK293 lucGAA850 FXN promoter luciferase reporter, 24 h; percent of 10 µM SAHA response | activation, % at 6 µM | 360,000 compounds, 0.56% hits | AID 540364;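 active means activation above the average of all compounds screened plus 3 SD, cutoff fixed separately per campaign, cut at about 7.5% in these data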;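 further: 0% = DMSO wells and 100% = 10 µM SAHA wells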
DAX1 inh-2: inhibits human nuclear receptor DAX1 | P51843 | HEK293 Gal4-DAX1 luciferase reporter, luminescence | inhibition, % at 6.75 µM | 340,000 compounds, 0.99% hits;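 active means inhibition above the mean over all tested compounds plus 3 SD, cut at about 4.2% in these data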;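 further: 0% = DAX1-transfected cells with DMSO and 100% = empty-vector control cells with DMSO; inhibition shows as a rise in luminescence from relieved DAX1 repression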
Target sequence (P51843 207-470 limits assumed): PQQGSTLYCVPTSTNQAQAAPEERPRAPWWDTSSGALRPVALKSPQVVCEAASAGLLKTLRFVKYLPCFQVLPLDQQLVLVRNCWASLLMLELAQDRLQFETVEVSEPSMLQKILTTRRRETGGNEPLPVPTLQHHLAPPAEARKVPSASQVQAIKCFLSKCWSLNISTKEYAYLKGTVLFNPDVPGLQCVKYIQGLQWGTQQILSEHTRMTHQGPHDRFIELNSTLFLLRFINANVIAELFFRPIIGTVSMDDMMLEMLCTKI
DAX1 conf: NR0B1 (human) inhibition, confirmation. 2,400 compounds, 87% hits. AID 652134. shares compounds with DAX1 inh-1. inhibition, % at 6.8 µM. HEK293T StAR-promoter luciferase reporter, SF-1/DAX-1 repression;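 active means inhibition above the average of every tested compound plus 3 SD, cut at about 3.8% in these data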;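 further: 0% = DAX-1 cells with DMSO and 100% = no DAX-1 control cells with DMSO; active compounds raise luminescence by relieving repression of the StAR reporter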
SF1 AF2mut Luc: nonselective inhibitor or artifact in SF-1 mutant DAX1 counter-screen. HEK293 StAR-luciferase, SF-1 AF2 mutant, luminescence. 2,400 compounds, 78% hits. shares compounds with DAX1 inh-1. inhibition, % at 6.8 µM;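 active means inhibition above the mean of all tested compounds plus 3 SD, cut at about 3% in these data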;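 further: 0% = DAX-1 transfected cells with DMSO and 100% = cells without DAX-1 with DMSO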
LXRb hcDAF ctr: counter-screen for hcDAF-12 agonists: agonists of human LXR-beta. shares compounds with hcDAF12 agonist. HEK293 Gal4-LXR tk-luc reporter, luminescence, 24 h; normalized: DMSO 0%, positive control 100%. activation, % at 6.8 µM. 3,400 tested, under 10 active;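 active means mean percent activation of the reporter above a cutoff set as the average over tested compounds plus their standard deviation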
Target sequence (P55055 whole entry, looked up, the tested form may be a part): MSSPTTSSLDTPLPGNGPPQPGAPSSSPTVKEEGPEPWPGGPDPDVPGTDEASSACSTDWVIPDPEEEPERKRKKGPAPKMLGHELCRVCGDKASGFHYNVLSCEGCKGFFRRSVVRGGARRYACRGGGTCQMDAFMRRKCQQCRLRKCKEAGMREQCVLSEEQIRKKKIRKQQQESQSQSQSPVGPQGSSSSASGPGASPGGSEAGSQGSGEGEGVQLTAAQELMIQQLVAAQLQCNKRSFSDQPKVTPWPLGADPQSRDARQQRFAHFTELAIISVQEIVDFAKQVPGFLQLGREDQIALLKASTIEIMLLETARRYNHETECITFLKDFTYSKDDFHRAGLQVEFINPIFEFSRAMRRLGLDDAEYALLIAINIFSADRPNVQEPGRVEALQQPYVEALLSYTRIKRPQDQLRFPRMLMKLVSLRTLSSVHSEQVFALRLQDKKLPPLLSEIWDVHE
hcDAF12 ag: confirmation of H. contortus DAF-12 agonists; shares compounds with hcDAF12 agonist; HEK293 hcDAF-12 lit1-tk-luc reporter, luminescence; % of Δ7-dafachronic acid response; activation, % at 6.8 µM; 3,400 compounds, 61% hits;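 active means mean activation across triplicate tests above the threshold derived from the earlier primary screen, cut at about 5.5% in these data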;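 further: 0% = DMSO only wells and 100% = 3 µM Δ7-dafachronic acid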
hgDAF12 conf: hgDAF-12 agonism, confirmation assay; 3,300 compounds, 80% hits; AID 743050; HEK293 GAL4-hgDAF12 luciferase reporter, agonist mode; percent of butyrate response; shares compounds with hgDAF-12 ag; activation, % at 6.8 µM;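 active means mean activation over triplicate wells above the hit cutoff derived from the earlier primary screen, cut at about 11% in these data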;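 further: 0% = DMSO low control and 100% = 2 mM sodium butyrate high control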
LXRb DAF12 ctr: activates human LXR-beta, counter-screen for DAF-12 agonists; shares compounds with hgDAF-12 ag; HEK293 Gal4-LXR luciferase reporter, 24 h; activation, % at 6.8 µM; 3,300 tested, under 10 active; AID 743051;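 active means mean activation of the triplicate above a set limit carried over from the primary screen, none filed active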
* = called active by the depositor.

Results for Cc1cccc(NC(=O)c2ccc3ccccc3n2)c1C ?
hcDAF12 agonist: 23*; ssDAF-12 act: 2.8*; DAX1 inh-1: 6.4*; hgDAF-12 ag: 17*; GAA850 FXN act: 3; DAX1 inh-2: 3; DAX1 conf: 11*; SF1 AF2mut Luc: 7.5*; LXRb hcDAF ctr: 2; hcDAF12 ag: 19*; hgDAF12 conf: 25*; LXRb DAF12 ctr: 1

How did CC1CCCN(C(=O)c2ccc(-c3ccccc3Cl)o2)C1 (configuration not stated) do in these assays?
hcDAF12 agonist: 2; ssDAF-12 act: 0; DAX1 inh-1: 7.8*; hgDAF-12 ag: 18*; GAA850 FXN act: 4; DAX1 inh-2: 4; DAX1 conf: 12*; SF1 AF2mut Luc: 6.3*; hgDAF12 conf: 15*; LXRb DAF12 ctr: 1

What do the screens show for `O=C1CCC[C@H]2C[C@H](NCc3ccc(F)cc3)CC[C@]23CCCN13`?
hcDAF12 agonist: -1; ssDAF-12 act: -2; hgDAF-12 ag: 0

Results for CC(=O)N/N=C(/C)c1ccc(NC(=O)c2csc(C)c2C)cc1 ?
hcDAF12 agonist: 5.8*; ssDAF-12 act: 0; DAX1 inh-1: 13*; hgDAF-12 ag: 17*; GAA850 FXN act: 3; DAX1 inh-2: 1; DAX1 conf: 9.4*; SF1 AF2mut Luc: 4.7*; hgDAF12 conf: 16*; LXRb DAF12 ctr: 0

What do the screens show for `Cc1cccc(NC(=S)NNC(=O)c2csc(C(C)C)c2)c1`?
hcDAF12 agonist: 2; ssDAF-12 act: -1; DAX1 inh-1: 1; hgDAF-12 ag: 8; GAA850 FXN act: 4; DAX1 inh-2: 3

How did CC1(C)[C@H]2CC=C(CN3CCC(N4CCC(C(=O)N5CCCC5)CC4)CC3)[C@@H]1C2 do in these assays?
hcDAF12 agonist: -1; ssDAF-12 act: -1; DAX1 inh-1: 0; hgDAF-12 ag: 0; GAA850 FXN act: 1; DAX1 inh-2: -1

How did CC(C)Cn1nc(NC(=O)c2ccco2)c2cc3ccccc3nc21 do in these assays?
hcDAF12 agonist: -2; ssDAF-12 act: -2; DAX1 inh-1: 0; hgDAF-12 ag: 2; GAA850 FXN act: 0; DAX1 inh-2: -1

What do the screens show for `C/C(=N/NC(=O)c1ccc2c(c1)OCO2)c1ccc(NC(=O)c2ccc(F)cc2)cc1`?
hcDAF12 agonist: 5.7*; ssDAF-12 act: -1; DAX1 inh-1: 5.8*; hgDAF-12 ag: 14*; GAA850 FXN act: 7; DAX1 inh-2: 2; DAX1 conf: 6.3*; SF1 AF2mut Luc: 2; hgDAF12 conf: 6; LXRb DAF12 ctr: 0

What do the screens show for `O=C(/C=C\Nc1ccc(Br)cc1)c1cccnc1`?
hcDAF12 agonist: 8.3*; ssDAF-12 act: 1; DAX1 inh-1: 5.9*; hgDAF-12 ag: 18*; GAA850 FXN act: 4; DAX1 inh-2: 1; DAX1 conf: 16*; SF1 AF2mut Luc: 9.3*; LXRb hcDAF ctr: 1; hcDAF12 ag: 6.5*; hgDAF12 conf: 16*; LXRb DAF12 ctr: 1

What do the screens show for `COC(=O)[C@H]1C[C@@]2(C)c3ccccc3N(C(=O)OC(C)(C)C)[C@H]2N1C(=O)OC(C)(C)C`?
hcDAF12 agonist: -1; ssDAF-12 act: 0; DAX1 inh-1: -1; hgDAF-12 ag: 0

How did O=C(NCc1ccccc1)OCCN1C(=O)CCC12CCCCC2 do in these assays?
hcDAF12 agonist: 4; ssDAF-12 act: 0; DAX1 inh-1: -1; hgDAF-12 ag: 10

What do the screens show for `O=C(Nc1nnc([C@@H]2C[C@H](O)[C@@H](CO)O2)s1)Nc1ccccc1F`?
hcDAF12 agonist: 5; ssDAF-12 act: 0; DAX1 inh-1: 7.3*; hgDAF-12 ag: 15*; GAA850 FXN act: 2; DAX1 conf: 7.2*; SF1 AF2mut Luc: 3.4*; hgDAF12 conf: 11*; LXRb DAF12 ctr: 0

How did Cc1ccc2cc3c(N)c(C(=O)N4CCOCC4)sc3nc2c1 do in these assays?
hcDAF12 agonist: 6.2*; ssDAF-12 act: 1.0*; DAX1 inh-1: 5.6*; hgDAF-12 ag: 16*; GAA850 FXN act: -3; DAX1 inh-2: 5.1*; DAX1 conf: 12*; SF1 AF2mut Luc: 5.9*; hgDAF12 conf: 1; LXRb DAF12 ctr: 0

What do the screens show for `O=C(NCc1ccccc1)C(c1ccccc1)n1c(C2CC2)nc2ccccc21` (configuration not stated)?
hcDAF12 agonist: 2; ssDAF-12 act: 1.9*; DAX1 inh-1: 6.1*; hgDAF-12 ag: 20*; DAX1 conf: 11*; SF1 AF2mut Luc: 5.2*; hgDAF12 conf: 16*; LXRb DAF12 ctr: 1

How did C[C@H]1[C@@H](OC(=O)N2CCCC2)CC[C@@]23CCCN2C(=O)CCC[C@@H]13 do in these assays?
hcDAF12 agonist: 0; ssDAF-12 act: -2; hgDAF-12 ag: -1

What do the screens show for `O=C(/C=C/c1ccccc1Br)c1ccc2c(c1)OCO2`?
hcDAF12 agonist: 0; ssDAF-12 act: -1; DAX1 inh-1: 0; hgDAF-12 ag: 5; GAA850 FXN act: 2; DAX1 inh-2: -2

Results for Cc1[nH][nH]c(=O)c1N=Nc1ccc(S(N)(=O)=O)cc1 ?
hcDAF12 agonist: -1; ssDAF-12 act: -2; DAX1 inh-1: -1; hgDAF-12 ag: -6; GAA850 FXN act: -1

Results for CCN=C1NC(c2ccc(Cl)cc2)C(C(=O)OC)=C(C)N1Cc1cccc(C(F)(F)F)c1 (configuration not stated) ?
hcDAF12 agonist: 2; ssDAF-12 act: -1; DAX1 inh-1: 0; hgDAF-12 ag: 0
